The full ranking holds about 11,000 sequences; the median of “log2 fold change” is about 0.00022, and the highest 2% start at about 0.34. The list shows a part of the results.
biological target: GST-SBP-SLBP (stem-loop binding protein) (Homo sapiens, UniProt Q14493 1-270); assay: targeted RNA Bind-n-Seq; RBNS binding buffer: 25 mM Tris pH 7.5, 150 mM KCl, 3 mM MgCl2, 0.1% Tween, 0.5 mg/mL BSA, 1 mM DTT; 27 nM protein, 750 pM RNA pool; temperature not stated; high values mean tight binding; conditions: protein: recombinant; tags: N-terminal GST and SBP (pGEX6P1-SBP); structured_RNA
Outline: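 The protein, carrying a GST-SBP tag, was produced in Rosetta(DE3) pLysS E. coli, purified on glutathione, and mixed at 27 nM with 750 pM of a designed RNA oligo pool made by T7 transcription in RBNS binding buffer. RNA that bound was reverse transcribed using a barcoded primer of 10 nucleotides, amplified by PCR and sequenced on a MiSeq with 200-cycle paired-end reads. FLASH joined the reads, HISAT2 aligned them, and they were collapsed by barcode before the binding signal was taken as the DEseq binary-logarithm fold change of read counts for each sequence.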

Sequence | binding signal [log2 fold change]
GGUCACGUCUCAAUCAACUCUACAGAGGGGGGGAAAACCCCUUUACCCUCACUCUCAACAGCUCGCAGUCAAG | 0.332 ± 0.424
GGUCACGUCUCAAUCAACUCUCUCGAGGGGGGGAAAACCCCUUUACCCUCACAAUCAACAGCUCGCAGUCAAG | 0.571 ± 0.435
GGUCACGUCUCAAUCAACUCUAUCGAGGGGGGGAAAACCCCUUUACCCUCACAAUCAACAGCUCGCAGUCAAG | 0.599 ± 0.418
GGUCACGUCUCAAUCAACUCAAUAGAGGGGGGGAAAACCCCUUUGCCCUCAAUCUCAACAGCUCGCAGUCAAG | 0.451 ± 0.42
GGUCACGUCUCAAUCAACUCAAUAGAGGGGGGGAAAACCCCUUUGCCCUCAACAUCAACAGCUCGCAGUCAAG | 0.421 ± 0.37
GGUCACGUCUCAAUCAACUCAAUAGAGGGGGGGAAAACCCCUUUGCCCUCGAAAUCAACAGCUCGCAGUCAAG | 0.399 ± 0.404
GGUCACGUCUCAAUCAACUCCAUAGAGGGGGGGAAAACCCCUUUGCCCUCGAAAUCAACAGCUCGCAGUCAAG | 0.382 ± 0.389
GGUCACGUCUCAAUCAACUCAUUAGAGGGGGGGAAAACCCCUUUGCCCUCAUACUCAACAGCUCGCAGUCAAG | 0.461 ± 0.451
GGUCACGUCUCAAUCAACUCCUUAGAGGGGGGGAAAACCCCUUUGCCCUCAUACUCAACAGCUCGCAGUCAAG | 0.464 ± 0.44
GGUCACGUCUCAAUCAACUCACUAGAGGGGGGGAAAACCCCUUUGCCCUCCAACUCAACAGCUCGCAGUCAAG | 0.317 ± 0.385
GGUCACGUCUCAAUCAACUCACUAGAGGGGGGGAAAACCCCUUUGCCCUCAUACUCAACAGCUCGCAGUCAAG | 0.37 ± 0.365
GGUCACGUCUCAAUCAACUCAUUAGAGGGGGGGAAAACCCCUUUGCCCUCAAAAUCAACAGCUCGCAGUCAAG | 0.487 ± 0.428
GGUCACGUCUCAAUCAACUCAUUAGAGGGGGGGAAAACCCCUUUGCCCUCACCUUCAACAGCUCGCAGUCAAG | 0.303 ± 0.392
GGUCACGUCUCAAUCAACUCAUUAGAGGGGGGGAAAACCCCUUUGCCCUCAUCUUCAACAGCUCGCAGUCAAG | 0.356 ± 0.431
GGUCACGUCUCAAUCAACUCCAUAGAGGGGGGGAAAACCCCUUUGCCCUCAAUUUCAACAGCUCGCAGUCAAG | 0.426 ± 0.447
GGUCACGUCUCAAUCAACUCCAUAGAGGGGGGGAAAACCCCUUUGCCCUCAUUUUCAACAGCUCGCAGUCAAG | 0.381 ± 0.414
GGUCACGUCUCAAUCAACUCCAUAGAGGGGGGGAAAACCCCUUUACCCUCAUUUUCAACAGCUCGCAGUCAAG | 0.342 ± 0.445
GGUCACGUCUCAAUCAACUCAACAGAGGGGGGGAAAACCCCUUUACCCUCAUUUUCAACAGCUCGCAGUCAAG | 0.422 ± 0.451
GGUCACGUCUCAAUCAACUCUUCAGAGGGGGGGAAAACCCCUUUGCCCUCAAUUUCAACAGCUCGCAGUCAAG | 0.337 ± 0.433

Sequence | binding signal [log2 fold change]
GGUCACGUCUCAAUCAACUCUCCAGAGGGGGGGAAAACCCCUUUGCCCUCCAUUUCAACAGCUCGCAGUCAAG | 0.536 ± 0.422
GGUCACGUCUCAAUCAACUCCUACGAGGGGGGGAAAACCCCUUUACCCUCAUCAUCAACAGCUCGCAGUCAAG | 0.348 ± 0.402
GGUCACGUCUCAAUCAACUCACACGAGGGGGGGAAAACCCCUUUACCCUCAUCCUCAACAGCUCGCAGUCAAG | 0.453 ± 0.432
GGUCACGUCUCAAUCAACUCCUACGAGGGGGGGAAAACCCCUUUACCCUCAACCUCAACAGCUCGCAGUCAAG | 0.619 ± 0.434
GGUCACGUCUCAAUCAACUCCUACGAGGGGGGGAAAACCCCUUUACCCUCAAAUUCAACAGCUCGCAGUCAAG | 0.442 ± 0.411
GGUCACGUCUCAAUCAACUCCUACGAGGGGGGGAAAACCCCUUUACCCUCAUAAUCAACAGCUCGCAGUCAAG | 0.382 ± 0.421
GGUCACGUCUCAAUCAACUCAAUCUCAGGAGUUUACUCCUGCAAAGUCAACAGCUCGCAGUCAAG | 0.321 ± 0.217
GGUCACGUCUCAAUCAACUCUAGUCCAGGAGUUUACUCCUGUUUAUUCAACAGCUCGCAGUCAAG | 0.313 ± 0.255
GGUCACGUCUCAAUCAACUCAACUCCAGGAGUUUACUCCUGUAAUCUCAACAGCUCGCAGUCAAG | 0.456 ± 0.227
GGUCACGUCUCAAUCAACUCAUCGCCAGGAGUUUACUCCUGCUAAUUCAACAGCUCGCAGUCAAG | 0.301 ± 0.286
GGUCACGUCUCAAUCAACUCAUCUCCAGGAGUUUCCUCCUGCAUACUCAACAGCUCGCAGUCAAG | 0.323 ± 0.222
GGUCACGUCUCAAUCAACUCAUGUCCAGGAGUUUACUCCUGCAAUCUCAACAGCUCGCAGUCAAG | 0.371 ± 0.281
GGUCACGUCUCAAUCAACUCAUCUUCAGGAGUUUGCUCCUGCAAUCUCAACAGCUCGCAGUCAAG | 0.328 ± 0.197
GGUCACGUCUCAAUCAACUCAGGUCCAGGAGUUUACUCCUGCAAAUUCAACAGCUCGCAGUCAAG | 0.356 ± 0.313
GGUCACGUCUCAAUCAACUCAUUCCCAGGAGUUUACUCCUGUAAUUUCAACAGCUCGCAGUCAAG | 0.331 ± 0.233
GGUCACGUCUCAAUCAACUCAAUUCCAGGAGUUUCCUCCUGCAUUUUCAACAGCUCGCAGUCAAG | 0.321 ± 0.19
GGUCACGUCUCAAUCAACUCAGGUCCAGGAGUUUACUCCUGCAAUUUCAACAGCUCGCAGUCAAG | 0.516 ± 0.297
GGUCACGUCUCAAUCAACUCUUCCCCAGGAGUUUACUCCUGCAUUUUCAACAGCUCGCAGUCAAG | 0.302 ± 0.227

From PMC5892938, “SARNAclust: Semi-automatic detection of RNA protein binding motifs from immunoprecipitation data”
